Measurements from PubChem BioAssay.
The source made the active and inactive calls.

Legend:
[1] = E. coli DRC41 culture turbidity changes, primary screen, E. coli filamentation inducer project, strain DRC41, OD650, 48 h (AID 1152);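 further: E. coli MC1000 strain DRC41 lacking acrAB efflux pump and sulA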; conditions: E. coli DRC41 (acrAB sulA), higher = more signal, called active from +8 up or from −8 down
[2] = small-molecule binders of probe aLefty1, primary screen, biochemical, small-molecule microarray, 635/667 nm fluorescence (AID 1153); conditions: higher = more signal;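 further: score merges spot fluorescence with signal-to-noise ratio from the scanned slide images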
[3] = PSAC antagonists in infected red cells, primary screen, cell-based, P. falciparum Indochina, OD700, 1 h (AID 1154); conditions: P. falciparum Indochina infected RBC osmotic lysis, higher = more signal, called active from +8 up or from −8 down
[4] = PSAC antagonists in infected red cells, primary screen, cell-based, P. falciparum Indochina, OD700, 2 h (AID 1155);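 further: lysis reports solute entry through the parasite surface anion channel PSAC; channel blockers reduce lysis of infected cells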; conditions: P. falciparum Indochina infected erythrocytes, osmotic lysis OD700; higher = more signal, called active from +8 up or from −8 down
[5] = osmotic lysis modulators in infected erythrocytes, primary screen, PSAC antagonist project, cell-based, P. falciparum Indochina, OD700, 3 h (AID 1156); conditions: higher = more signal, called active from +8 up or from −8 down
[6] = PSAC antagonists in infected red cells, primary screen, cell-based, P. falciparum Indochina, OD700, 18 h (AID 1157); conditions: P. falciparum Indochina infected erythrocytes, osmotic lysis OD700, 18 h; higher = more signal, called active from +8 up or from −8 down
[7] = modulators of S6 phosphorylation in cells, primary screen, cell-based, A549, cytoblot, luminescence, serum-stimulated (AID 1158); conditions: A549 phospho-S6 cytoblot, 5 h, higher = more signal;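 further: serum-stimulated A549 lung adenocarcinoma cells; signal is phosphorylated S6 detected by cytoblot immunostaining with HRP secondary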
[8] = target: NADPH oxidase 2 (Homo sapiens) (UniProt P04839); experiment: NOX2-dependent H2O2 signal modulators, primary screen, NOX inhibitor project, cell-based, HEK293-NOX2, PMA-stimulated, Amplex Red fluorescence (AID 1159); conditions: 45 min, higher = more signal, called active from +8 up or from −8 down; further: test concentration not given here
NADPH oxidase 2 (Homo sapiens), sequence (P04839 whole entry, looked up): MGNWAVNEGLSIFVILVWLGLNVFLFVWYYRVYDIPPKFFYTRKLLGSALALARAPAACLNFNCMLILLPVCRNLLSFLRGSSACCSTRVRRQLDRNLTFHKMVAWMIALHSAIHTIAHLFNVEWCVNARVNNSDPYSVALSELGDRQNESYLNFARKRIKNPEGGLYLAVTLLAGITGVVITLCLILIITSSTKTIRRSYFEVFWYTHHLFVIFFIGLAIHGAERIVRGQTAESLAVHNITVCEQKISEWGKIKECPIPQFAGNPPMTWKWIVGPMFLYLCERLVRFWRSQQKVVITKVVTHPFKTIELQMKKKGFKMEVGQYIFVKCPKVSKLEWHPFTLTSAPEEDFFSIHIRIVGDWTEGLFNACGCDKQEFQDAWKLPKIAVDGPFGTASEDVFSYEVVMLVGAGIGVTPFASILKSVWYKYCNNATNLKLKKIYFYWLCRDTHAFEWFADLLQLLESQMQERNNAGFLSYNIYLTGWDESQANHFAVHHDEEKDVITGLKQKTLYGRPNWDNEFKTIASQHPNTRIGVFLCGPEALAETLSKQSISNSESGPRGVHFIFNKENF

[9] = target: NADPH oxidase 4 (Homo sapiens) (UniProt Q9NPH5); experiment: NOX4-dependent H2O2 signal modulators, primary screen, NOX inhibitor project, cell-based, HEK293-NOX4, tetracycline-induced, Amplex Red fluorescence (AID 1160); conditions: 45 min, higher = more signal, called active from +8 up or from −8 down
NADPH oxidase 4 (Homo sapiens), sequence (Q9NPH5 whole entry, looked up): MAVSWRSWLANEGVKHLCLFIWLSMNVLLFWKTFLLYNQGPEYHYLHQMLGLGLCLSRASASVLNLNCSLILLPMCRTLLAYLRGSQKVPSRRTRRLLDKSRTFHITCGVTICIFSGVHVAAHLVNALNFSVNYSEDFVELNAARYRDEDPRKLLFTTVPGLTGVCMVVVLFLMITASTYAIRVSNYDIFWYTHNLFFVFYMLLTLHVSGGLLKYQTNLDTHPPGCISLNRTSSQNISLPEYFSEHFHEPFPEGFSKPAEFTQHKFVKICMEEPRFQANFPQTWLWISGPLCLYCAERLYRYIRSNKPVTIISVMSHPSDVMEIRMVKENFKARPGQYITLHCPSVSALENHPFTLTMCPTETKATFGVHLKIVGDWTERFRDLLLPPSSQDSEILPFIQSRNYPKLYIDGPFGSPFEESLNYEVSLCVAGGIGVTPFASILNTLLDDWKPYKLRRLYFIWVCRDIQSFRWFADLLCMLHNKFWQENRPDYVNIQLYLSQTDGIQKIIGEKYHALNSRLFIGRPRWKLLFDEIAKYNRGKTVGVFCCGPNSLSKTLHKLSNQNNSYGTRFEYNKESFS

[10] = target: NADPH oxidase 5 (Homo sapiens) (UniProt Q96PH1); experiment: NOX5-dependent H2O2 signal modulators, primary screen, NOX inhibitor project, cell-based, HEK293-NOX5, Amplex Red fluorescence (AID 1161); conditions: HEK293-NOX5, ionomycin, 45 min, higher = more signal
NADPH oxidase 5 (Homo sapiens), sequence (Q96PH1 whole entry, looked up): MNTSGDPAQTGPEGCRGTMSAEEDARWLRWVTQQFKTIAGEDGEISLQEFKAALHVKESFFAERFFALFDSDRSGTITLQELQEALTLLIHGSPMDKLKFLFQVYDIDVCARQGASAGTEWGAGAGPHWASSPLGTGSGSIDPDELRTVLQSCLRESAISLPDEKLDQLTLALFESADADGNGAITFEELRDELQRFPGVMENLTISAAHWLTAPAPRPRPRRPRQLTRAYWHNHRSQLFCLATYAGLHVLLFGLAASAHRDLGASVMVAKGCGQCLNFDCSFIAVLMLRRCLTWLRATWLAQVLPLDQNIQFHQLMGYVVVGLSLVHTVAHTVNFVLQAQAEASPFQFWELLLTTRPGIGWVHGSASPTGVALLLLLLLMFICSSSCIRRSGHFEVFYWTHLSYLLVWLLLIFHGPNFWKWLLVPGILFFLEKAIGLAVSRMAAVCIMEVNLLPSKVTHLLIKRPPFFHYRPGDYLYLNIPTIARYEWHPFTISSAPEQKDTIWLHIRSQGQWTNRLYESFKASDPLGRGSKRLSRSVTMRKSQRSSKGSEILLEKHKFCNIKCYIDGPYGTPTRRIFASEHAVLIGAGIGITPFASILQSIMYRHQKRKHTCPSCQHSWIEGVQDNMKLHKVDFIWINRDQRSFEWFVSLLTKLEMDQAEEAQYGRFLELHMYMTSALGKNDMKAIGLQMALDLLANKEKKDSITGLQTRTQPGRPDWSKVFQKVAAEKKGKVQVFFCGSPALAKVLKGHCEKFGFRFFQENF

SMILES | z-score [1] | composite z-score [2] | z-score [3] | z-score [4] | z-score [5] | z-score [6] | z-score [7] | z-score [8] | z-score [9] | z-score [10]
CC(C)=C1C(=O)C(c2ccccc2)=C2CN3C(=O)N(CCc4ccccc4)C(=O)[C@]3(Cc3ccc(C(F)(F)F)cc3)[C@H]21 | -2.19 (inactive) | 0.522 | 22.3 (active) | 5.86 (inactive) | 0.511 (inactive) | 1.21 (inactive) | -0.558 | -0.12 (inactive) | -1.21 (inactive) | -0.226
NC(=O)NCC#Cc1ccc2c(c1)[C@]1(C(=O)N2)[C@H](C(=O)N2CCN(c3ncccn3)CC2)[C@H]2C(=O)O[C@H](c3ccccc3)[C@H](c3ccccc3)N2[C@@H]1c1ccc(O)cc1 | -1.08 (inactive) | 0.141 | -0.362 (inactive) | -0.136 (inactive) | 0.174 (inactive) | -0.302 (inactive) | 0.435 | 1.13 (inactive) | 0.162 (inactive) | 0.437
COC(=O)C1(CC(C)C)C=C2C(=C(c3ccccc3)C(=O)C2C)CN1 (stereo not given) | -1.03 (inactive) | 1.58 | 1.28 (inactive) | -0.382 (inactive) | 0.806 (inactive) | 0.323 (inactive) | 0.54 | -0.00718 (inactive) | -1.48 (inactive) | -2.44
CC(C)C(O)C1C=CC2C(=O)N(c3ccccc3)C(=O)C2N1Nc1ccccc1 (stereo not given) | -0.471 (inactive) | -0.0163 | 1.2 (inactive) | -0.4 (inactive) | 1.33 (inactive) | -0.741 (inactive) | 0.325 | -3.32 (inactive) | -4.05 (inactive) | -6.43
CCCCCN1CC=CC23O[C@@H]4/C=C\CCC(C)OC(=O)C4[C@H]2C(=O)N(C(CO)C(C)C)[C@@H]3C1=O (stereo not given in full) | 1.66 (inactive) | -0.106 | 1.38 (inactive) | 0.881 (inactive) | 1.2 (inactive) | 0.699 (inactive) | -0.0209 | 1.36 (inactive) | -0.231 (inactive) | 1.86
C[C@@H]1NC(=O)[C@@H](Cc2ccccc2)NC(=O)[C@@]23C(=O)N[C@@H](Cc4ccccc4)C2[C@H](C)[C@@]2(C)O[C@H]2C3/C=C/C/C=C\CNC1=O (stereo not given in full) | -1.02 (inactive) | -0.0046 | 1.92 (inactive) | 0.581 (inactive) | 0.638 (inactive) | 0.159 (inactive) | -0.177 | 0.722 (inactive) | -0.614 (inactive) | 0.523
COc1ccc(CCNC(=O)[C@@]2(c3ccc([N+](=O)[O-])cc3)CC(=O)N(C3CCCCC3)[C@@H]2c2ccc(CO)cc2)cc1 | 1.31 (inactive) | 0.213 | 0.965 (inactive) | -0.0966 (inactive) | 1.03 (inactive) | -0.383 (inactive) | -0.112 | -1.05 (inactive) | 0.479 (inactive) | 0.0392
CCOC(=O)C[C@H]1[C@H](OC(=O)c2ccc(-c3ccccc3)cc2)[C@@H](NC(=O)CC(C)C)c2cc(OCCCO)ccc2N1C(=O)c1ccc2ccccc2n1 | -0.0672 (inactive) | -0.274 | 2.19 (inactive) | 0.0409 (inactive) | 0.457 (inactive) | 0.238 (inactive) | 0.2 | -1.89 (inactive) | 0.452 (inactive) | -0.0775
CCC#CCN(Cc1ccccc1Br)[C@H](/C=C/C1CC1)[C@@H](O)Cc1ccccc1 | 2.06 (inactive) | -0.13 | -0.224 (inactive) | -0.834 (inactive) | -0.239 (inactive) | -1.53 (inactive) | 1.62 | 0.214 (inactive) | 1.07 (inactive) | -1.2
C=CCC(OC(C)=O)[C@@H]1[C@@H](N(Cc2cccc3ccccc23)C(=O)Cc2ccc(OC)cc2)c2cc(OCCCO)ccc2N1C(=O)c1ccc(-c2ccccc2)cc1 (stereo not given in full) | -0.62 (inactive) | 0.0429 | 0.0926 (inactive) | 0.299 (inactive) | -0.278 (inactive) | 0.263 (inactive) | 0.0614 | -1.33 (inactive) | -0.257 (inactive) | -1.21
O=C(c1ccccc1)N1C(=O)[C@]2(Cc3ccccc31)N=C(c1ccc(OCCCO)cc1)O[C@@H]2c1ccccc1 | -0.857 (inactive) | 0.297 | 21.9 (active) | 8.53 (active) | 0.0521 (inactive) | 1.35 (inactive) | -0.203 | 0.491 (inactive) | -0.703 (inactive) | -1.77
CCCCC[C@H]1OC[C@@]23C=C(Br)[C@@H](CC12)[C@@]1(CO1)C3=O (stereo not given in full) | -1.12 (inactive) | -0.294 | 1.66 (inactive) | 0.533 (inactive) | 0.487 (inactive) | 0.184 (inactive) | -0.446 | -0.459 (inactive) | 0.438 (inactive) | 0.134
COCC(=C=CC[C@H](O)c1ccc(CO)o1)CCO | -0.434 (inactive) | -0.198 | 0.811 (inactive) | 0.0508 (inactive) | -0.148 (inactive) | -0.159 (inactive) | -0.992 | 0.249 (inactive) | -0.177 (inactive) | -0.224
COc1ccc([Si](C)(C)[C@@H]2[C@@H](CCO)O[C@]3(C(=O)N(Cc4ccccc4)c4ccc(NC(=O)[C@H](C)O)cc43)[C@H]2C)cc1 | 0.573 (inactive) | 0.621 | 12.8 (active) | 2.77 (inactive) | -0.919 (inactive) | 1.92 (inactive) | 0.402 | 0.77 (inactive) | 0.452 (inactive) | 1.8
C=CCOC(=O)[C@@H]1[C@H]2C(=O)O[C@H](c3ccccc3)[C@H](c3ccccc3)N2[C@H](c2ccc(OCCOC(=O)[C@@H]3C[C@@H]4C(=O)N[C@@H](CCCC[N+](C)(C)C)C(=O)N4[C@@H]3c3ccc(O)cc3)cc2)[C@@]12C(=O)Nc1ccc(I)cc12 | 0.0995 (inactive) | 0.668 | 0.321 (inactive) | 1.12 (inactive) | 3.11 (inactive) | 0.0802 (inactive) | -1.27 | 2.43 (inactive) | 0.0539 (inactive) | 0.718
CCCNC(=O)[C@@]1(C)c2ccccc2C(=O)N(c2ccc(C)cn2)[C@H]1c1ccc(CO)cc1 | -0.819 (inactive) | 0.0533 | 1.57 (inactive) | 0.123 (inactive) | 0.181 (inactive) | 0.0101 (inactive) | 0.426 | -1.23 (inactive) | 0.155 (inactive) | 0.238
COc1cc(OC)c(C(O)C2C=CC3C(=O)N(Cc4ccccc4)C(=O)C3N2n2cnnc2)cc1Br (stereo not given) | -1.21 (inactive) | 0.0509 | -0.0011 (inactive) | -0.731 (inactive) | 1.34 (inactive) | -2.29 (inactive) | 1.71 | -3.2 (inactive) | -1.35 (inactive) | -3.53
COC(=O)C1=CC(CCCO)=CC(c2cccs2)N(C)C=C1C(=O)OC (stereo not given) | -0.35 (inactive) | 0.147 | 2.47 (inactive) | 0.596 (inactive) | 0.148 (inactive) | 0.426 (inactive) | -0.481 | 0.467 (inactive) | -1.36 (inactive) | 0.931
[N-]=[N+]=Nc1ccccc1C[C@@]1(C(N)=O)N=C(c2ccc(OCCCO)cc2)O[C@@H]1c1ccccc1N=[N+]=[N-] | 0.587 (inactive) | 0.0211 | 30.4 (active) | 25.3 (active) | 2.63 (inactive) | 1.35 (inactive) | 2.05 | -0.0581 (inactive) | -1.11 (inactive) | -1.55
NCCCCCCNC(=O)[C@@H]1C[C@@H]2C(=O)N[C@@H](CCCCN)C(=O)N2[C@@H]1c1ccc(O)cc1 | 0.264 (inactive) | 0.614 | 1.11 (inactive) | -1.03 (inactive) | -2.05 (inactive) | -1.85 (inactive) | 0.0189 | -1.77 (inactive) | -1.06 (inactive) | -3.51
CCOC(=O)C[C@H]1[C@H](OC(=O)Cc2ccc3c(c2)OCO3)[C@@H](NC(=O)c2ccc3ccccc3n2)c2cc(OCCCO)ccc2N1C(=O)c1ccc2ccccc2n1 | 3.01 (inactive) | 0.103 | 15.8 (active) | 2.25 (inactive) | -1.37 (inactive) | -0.0077 (inactive) | 1.3 | 0.11 (inactive) | 0.204 (inactive) | -2.65
C#CCN([C@@H](Cc1ccccc1)C(=O)OC)[C@@H](/C=C/C1CC1)[C@H](O)Cc1ccccc1 | -0.634 (inactive) | -0.0538 | 1.09 (inactive) | 0.443 (inactive) | -0.0572 (inactive) | -0.307 (inactive) | -0.169 | -0.284 (inactive) | -0.417 (inactive) | -2.34
CC(C)C(CO)N1C(=O)[C@@H]2C3C(=O)OCCC/C=C\[C@H]3OC23C=CCN(Cn2nnc4ccccc42)C(=O)[C@@H]13 (stereo not given in full) | 0.302 (inactive) | -0.147 | 0.897 (inactive) | -0.364 (inactive) | -0.443 (inactive) | 0.234 (inactive) | 1.36 | 1.23 (inactive) | 0.806 (inactive) | 1.51
CC#CCO[Si](C#Cc1ccccc1)(C(C)C)C(C)C | -0.112 (inactive) | -0.193 | 0.175 (inactive) | -0.286 (inactive) | -0.975 (inactive) | -0.4 (inactive) | -1.16 | -2.19 (inactive) | -0.176 (inactive) | -0.624
COCCOC(=O)N1C(=O)[C@@]2(c3cc(C#CC4=CCCCC4)ccc31)[C@H](C(=O)Nc1nc3ccccc3s1)[C@H]1C(=O)O[C@H](c3ccccc3)[C@H](c3ccccc3)N1[C@@H]2c1ccc(O)cc1 | -0.61 (inactive) | 0.103 | 0.141 (inactive) | 0.524 (inactive) | -0.0845 (inactive) | 1.2 (inactive) | -0.123 | 0.843 (inactive) | -0.44 (inactive) | 0.759
O=C1N(CCS(=O)(=O)c2ccccc2)c2ccccc2[C@H]2OC(c3ccc(OCCCO)cc3)=N[C@@]12Cc1ccccc1 | -1.05 (inactive) | 0.253 | 31.2 (active) | 27.5 (active) | 3.08 (inactive) | 6.96 (inactive) | 0.468 | -1.85 (inactive) | 1.07 (inactive) | -0.191
